A selection: hits, their analogues and other compounds. The true share with any hit is near 7.8%.
Cav32 inh: Cav3.2 calcium influx blockers – cell-based, Fluo-4 calcium fluorescence, FDSS, MLSMR library, primary screen; Cav3.2-expressing cells; hits give low values; Voltage-dependent T-type calcium channel subunit alpha-1H (Homo sapiens), O95180; 100,000 compounds, 4% hits; B-score at 10 µM;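 active means single-dose well whose peak fluorescence ratio is a statistical outlier from its plate by either plate-standardised score or position-corrected B-score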
sEH inh: soluble epoxide hydrolase inhibitors, primary screen, biochemical, human sEH; Bifunctional epoxide hydrolase 2 (Homo sapiens), P34913; recombinant human sEH enzymatic activity assay; inhibition, % at 2 µM; 91,000 compounds, 0.34% hits; AID 707, 2007; in the data active means inhibition above about 80%
Target sequence (P34913 whole entry, looked up): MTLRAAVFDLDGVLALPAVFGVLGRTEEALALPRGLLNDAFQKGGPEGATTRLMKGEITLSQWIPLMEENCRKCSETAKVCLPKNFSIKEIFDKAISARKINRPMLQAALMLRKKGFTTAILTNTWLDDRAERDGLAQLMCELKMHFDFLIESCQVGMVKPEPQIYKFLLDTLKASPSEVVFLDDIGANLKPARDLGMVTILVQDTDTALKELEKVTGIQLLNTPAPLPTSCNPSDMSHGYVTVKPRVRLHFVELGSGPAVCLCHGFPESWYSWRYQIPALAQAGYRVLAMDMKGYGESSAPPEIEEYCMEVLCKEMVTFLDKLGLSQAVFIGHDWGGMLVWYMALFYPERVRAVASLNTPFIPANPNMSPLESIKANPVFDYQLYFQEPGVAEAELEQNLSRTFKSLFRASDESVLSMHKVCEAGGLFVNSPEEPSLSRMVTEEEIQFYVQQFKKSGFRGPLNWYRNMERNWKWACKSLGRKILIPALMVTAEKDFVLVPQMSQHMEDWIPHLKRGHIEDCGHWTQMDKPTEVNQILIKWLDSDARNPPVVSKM
PostGolgi yeast: phenotypic screen on post-Golgi transport, primary screen; post-Golgi transport phenotypic cell assay; inhibition, % at 10 µM; 98,000 compounds, 0.9% hits; AID 739, 2007;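 further: yeast cells grown in 1536-well plates; yeast grown about 18 h at 30C before absorbance read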
sEH activator: soluble epoxide hydrolase activators, primary screen, biochemical, human sEH; Bifunctional epoxide hydrolase 2 (Homo sapiens), P34913; purified human sEH enzymatic activity, activator screen; activation, % at 2 µM; 91,000 compounds, 0.04% hits; AID 717, 2007; in the data active means activation above about 37%
PostGolgi ctrl: growth inhibition of yeast control strain, primary screen, counter-screen for post-Golgi transport modulator project; AID 738, 2007; inhibition, % at 10 µM; 98,000 compounds, 5% hits; efflux-deficient yeast background strain, growth absorbance A615, 16 h
Hits are given with their value; - = inactive; . = not tested or not shown. Unless noted, no stated cut-off is given here; in the data, active means inhibition above about 30%; inactive means the rest.

SMILES	Cav32 inh	sEH inh	PostGolgi yeast	sEH activator	PostGolgi ctrl
O=C(Nc1nccs1)c1sc2ccccc2c1Cl	-	-	-	-	-
CCOC(=O)c1sc2nc3n(c(=O)c2c1C)CCCCC3	-	-	-	-	30
CC1=CC(=C2C(=O)c3ccccc3C2=O)C=C(C)N1Cc1ccco1	.	-	-	-	37
COc1ccc(NC(=O)N2c3ccccc3CC2C)cc1OC (stereo not given)	-	-	-	-	-
CCOC(=O)C1=C(Cc2ccc(F)cc2)C(=O)c2ccccc2C1=O	-	-	-	-	-
O=C(COC(=O)c1cccnc1Cl)c1ccccc1	-	-	.	-	32.2
C=CCOc1nc(N2CCCC2)nc(N2CCCC2)n1	-	-	-	-	-
O=S(=O)(Nc1ccc2c(c1)nc1n2CCOC1)c1ccc(Cl)cc1	-	.	-	.	-
COCOc1cc(O)c(C(=O)/C=C/c2ccccc2)c(OCOC)c1	-	.	.	.	.
Cc1cc(C)cc(NCC(=O)Nc2c(C)cccc2C)c1	-	-	-	-	37
CCC(Sc1nnnn1-c1ccccc1)C(=O)NC(C)c1ccccc1 (stereo not given)	-4.9	-	-	-	-
COc1ccc(C(=O)Nn2c(SCc3ccc([N+](=O)[O-])cc3)nc3ccccc3c2=O)cc1	-	-	-	-	-
CC(C)(C)CC(C)(C)NC(=O)CSCC(=O)Nc1ccc2ccccc2c1	-	-	.	-	.
Cc1ccccc1Cn1nc(C)c(NC(=O)c2sc3ccccc3c2Cl)c1C	-6.8	-	-	-	33
CSCCC1NC(=O)N(CC(=O)Nc2cccc3ccccc23)C1=O (stereo not given)	-	-	-	-	-
Cc1ccc(C2CC2C(=O)NNC(=S)Nc2cccc(C)c2)cc1 (stereo not given)	-8.71	-	.	-	.
CC(C)NS(=O)(=O)c1ccc(OCC(=O)Nc2ccc(F)cc2F)cc1	-	-	-	-	-
CCOC(=O)COc1cc2c(C(=O)OCC)c(C)oc2cc1Br	-	-	-	-	-
Cc1cc(C)n(-c2nc3c(c(=O)[nH]c(=O)n3C)n2CCc2ccccc2)n1	.	-	-	-	56
CCOC(=O)N1CCC(Nc2c(N3CCN(c4cc(Cl)ccc4C)CC3)c(=O)c2=O)CC1	-4.1	.	-	.	-
O=S(=O)(NCCSCc1ccc(Cl)cc1Cl)c1ccc2c(c1)OCCO2	-4.5	-	-	-	-
CN(c1ccccc1)C(c1ccc(F)cc1)c1nnnn1C1CCCC1 (stereo not given)	-7.5	-	-	-	-
O=C(CSc1nc(N2CCCCC2)nc(N2CCCCC2)n1)N1CCc2ccccc21	.	-	-	-	-
CCn1c(COc2cccc(C)c2)nc2ccccc21	-4	-	.	-	.
Cc1nn(C)c(C)c1S(=O)(=O)N1CCCC(C(=O)NCC2COc3ccccc3O2)C1 (stereo not given)	-	-	-	-	-
SMILES	Cav32 inh	sEH inh	PostGolgi yeast	sEH activator	PostGolgi ctrl
Cc1ccc(C(C)C)c(OCCNC(=O)c2cncc(Br)c2)c1	-4.9	-	-	-	-
O=C(c1cc(-c2ccc(Cl)cc2)on1)N1CCOCC1	-	-	-	-	-
Cc1[nH]n(C(C)(C)C)c(=O)c1Sc1ccccc1	-	-	-	-	-
O=C(NC1CC2CCC(C1)N2C(=O)NCc1ccccc1)C1CC1 (stereo not given)	-	-	-	-	-
CCCNc1nc(-c2cc(-c3ccc(Cl)cc3)on2)cc(C(C)C)n1	-	.	.	.	.
Cc1cccc(C)c1Nc1nnc(SCc2cc([N+](=O)[O-])cc3c2OCOC3)s1	-	-	-	-	33
CN1CCN(C(=O)Cn2c(=O)oc3cc(S(=O)(=O)NCc4ccccc4)ccc32)CC1	-	-	-	-	-
CC(C)(C)c1nc(N2CCN(C(=O)c3ccco3)CC2)c2nnn(Cc3ccccc3)c2n1	-7.2	-	-	-	-
CC(C)CCNC(=O)CN(Cc1cccs1)C(=O)CCC(=O)Nc1nccs1	-	-	-	-	-
CCNC(=S)N(Cc1ccc2c(c1)OCO2)C1CC(=O)N(c2ccc(OC)cc2)C1=O (stereo not given)	-	-	-	-	-
Cc1cccnc1Nc1nc(-c2ccccn2)cs1	-	-	101	-	52
C=CCn1c(SCc2ccccc2C#N)nnc1-c1cc(Br)ccc1O	-	-	-	-	52
O=C(CSc1nnc(Cc2cccs2)n1Cc1ccco1)Nc1cc(Cl)cc(Cl)c1	-4.27	-	-	-	35.0
